# Source: PubChem BioAssay (NCI)
# Compounds without any hit were thinned out: in the full panel of roughly 83,000, 20% have a hit.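 For each line, cells grew in 96-well plates with the test compound present at a single concentration for 48 hours.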 Values without a mark were called inactive. How the source made its calls: active means growth percent below 10; inactive means the rest.
# Test system: MDA-MB-231 breast
# Assay: NCI-60 one-dose screen, 48 h (100 = growth as untreated, 0 = no growth, -100 = all killed)
# Conditions: 10 µM
row,Compound,growth
1,CN(C)c1ccc(CNC(C(=O)c2ccccc2)c2ccccc2)cc1 (centres undefined),107%
2,CC(C)COC(=O)COC(=O)OCCOCCOC(=O)OCC(=O)OCC(C)C,113%
3,S=C(Nc1ccccc1)N1CCCCC1,98.5%
4,O=C(O)CCCc1ccccc1,117%
5,COc1cc(OC)c2ccc(=O)oc2c1,93.4%
6,Cc1cc(=O)[nH]c(NN=C2CCCC2)n1,102%
7,Nc1ccc(C(=O)c2ccc(N)c(Br)c2)cc1Br,24.8%
8,CCCC(=O)c1cc(C)ccc1OC,93.8%
9,Nc1ccc(NC(=O)c2cccc(N)c2)cc1,97.1%
10,O=C(N/N=C/c1ccccc1O)Nc1nn[nH]n1,102%
11,CCOC(=O)/C(C#N)=C/c1cccc(C)c1,110%
12,Nc1ccccc1C(=O)Nc1ccc(Cl)cc1Cl,84.4%
13,CC1=CC(=O)c2ccccc2C1=O,98.8%
14,COC(=O)Nc1nc2ccc(C(=O)c3cccs3)cc2[nH]1,24%
15,Cc1nc2ccccc2c2nnc(SCC(=O)N(Cc3ccccc3)c3ccccc3)n12,92.1%
16,CC1=C(/C=C/C(C)=C/C=C/C(C)=C/CO)C(C)(C)CCC1,102%
17,CC(=O)Nc1cccc(Cl)c1C,99.5%
18,COc1cc([C@@H]2c3cc4c(cc3[C@H](O)[C@H]3COC(=O)[C@H]23)OCO4)cc(OC)c1OC,10.1%
19,CC1CCC(C(=O)O)N1 (centres undefined),102%
